Reference: PubChem BioAssay AID1903 (Southern Research Specialized Biocontainment Screening …, 2009)
Out of some 310,000 compounds screened, about 1,200 (0.39%) were called active. No rule for the calls is given here. Only a sample is shown. Results with a measured potency or affinity are listed apart.

Target: Large T antigen (Simian virus 40) (UniProt P03070)
Experiment: SV40 large T antigen inhibitors, biochemical (AID 1903)
Details: SV40 large T antigen ATPase/helicase inhibition assay; at 20 µM; hits give high values

Chain of Large T antigen (Simian virus 40) (P03070 whole entry, looked up): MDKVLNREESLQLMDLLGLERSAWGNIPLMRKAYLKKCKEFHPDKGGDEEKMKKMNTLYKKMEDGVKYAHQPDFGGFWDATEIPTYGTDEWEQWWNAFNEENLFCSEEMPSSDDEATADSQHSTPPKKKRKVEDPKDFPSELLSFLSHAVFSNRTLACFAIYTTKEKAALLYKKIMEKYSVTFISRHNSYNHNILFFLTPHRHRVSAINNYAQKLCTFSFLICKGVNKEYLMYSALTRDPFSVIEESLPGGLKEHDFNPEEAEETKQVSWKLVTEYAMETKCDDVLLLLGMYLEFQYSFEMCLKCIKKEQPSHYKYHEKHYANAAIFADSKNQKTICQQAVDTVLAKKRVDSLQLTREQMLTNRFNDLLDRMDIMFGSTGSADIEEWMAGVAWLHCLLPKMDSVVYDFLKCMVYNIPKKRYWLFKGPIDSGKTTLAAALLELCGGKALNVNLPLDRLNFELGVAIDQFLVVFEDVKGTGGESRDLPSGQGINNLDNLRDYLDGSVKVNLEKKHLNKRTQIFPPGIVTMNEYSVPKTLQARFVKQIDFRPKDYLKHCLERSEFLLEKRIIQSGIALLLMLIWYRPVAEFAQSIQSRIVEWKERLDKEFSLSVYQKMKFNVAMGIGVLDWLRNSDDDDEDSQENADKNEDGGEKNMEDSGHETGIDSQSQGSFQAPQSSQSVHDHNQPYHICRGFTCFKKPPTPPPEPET

inhibition, inactive:
Cc1cc(OCC(=O)NC2CC2)c2c(C)c(C)c(=O)oc2c1 20.6%, O=C(CN1CCOCC1)Nc1cccc(C(F)(F)F)c1 16.1%, COc1cc(Cl)c(C)cc1NC(=O)CCCn1c(=O)oc2ccccc21 4.1%, O=C(CN1CCOCC1)NNC(=S)Nc1ccccc1 4.41%, CN(CC(=O)Nc1cccc(F)c1)C(=O)c1cccc(S(=O)(=O)N2CCN(c3ccccc3)CC2)c1 6.82%, O=[N+]([O-])C1=C(Nc2cccc3ccccc23)CS(=O)(=O)C1 0.61%, Cc1ccc(NC2=C([N+](=O)[O-])CS(=O)(=O)C2)cc1 2.4%, O=C1N/C(=C\c2ccsc2)C(=O)N1Cc1ccc(F)cc1 5.82%, COc1ccc(CN2C(=O)c3ccccc3C2=O)cc1 5.14%, O=C1N/C(=C/c2ccc(N3CCOCC3)cc2)C(=O)N1Cc1ccc(F)cc1 3.08%, COC(=O)C1=C(C)N(Cc2ccc(OC)cc2)C(=O)/C1=C\c1ccco1 10.5%, O=C1/C(=C/c2cccnc2)SC(=S)N1c1ccc(F)cc1 21.6%, O=C1/C(=C\c2cccnc2)SC(=S)N1c1ccc(F)cc1 9.19%, Cc1ccc(/C=C2/NC(=O)N(Cc3ccc(Br)cc3)C2=O)o1 9.48%, Cc1ccc(/C=C2/NC(=O)N(Cc3ccccc3)C2=O)o1 9.41%, COc1cccc(C(=O)COc2ccc(NC(=O)c3cccs3)cc2)c1 -1.46%, Cc1nn(-c2ccccc2)c(N)c1N=Nc1ccc(Cl)cc1 5.29%, CC(=O)NCCCc1nc2ccccc2n1Cc1cc(C)ccc1C 2.29%, O=C(CN1C(=O)/C(=C/c2ccccc2Cl)SC1=S)NC1CCS(=O)(=O)C1 (stereo unspecified) 14.6%, O=C(CCCN1C(=O)/C(=C\c2ccccc2)SC1=S)Nc1ccc(O)cc1C(=O)O 11.7%, O=C(CN1C(=O)/C(=C/c2ccccc2)SC1=S)NC1CCS(=O)(=O)C1 (stereo unspecified) 15.6%, COc1ccccc1/C=C1\SC(=S)N(CCC(=O)Nc2ccc(C(=O)O)c(O)c2)C1=O 22.1%, O=C(CCCN1C(=O)/C(=C\c2ccco2)SC1=S)Nc1ccc(O)cc1C(=O)O 83.1%, O=C(CN1C(=O)S/C(=C\c2cccs2)C1=O)Nc1ccc(C(=O)O)c(O)c1 13.4%, O=C(CCCN1C(=O)/C(=C/c2ccccc2)SC1=S)Nc1ccc(C(=O)O)c(O)c1 11.4%, O=C(CCN1C(=O)/C(=C/c2cccs2)SC1=S)Nc1ccc(C(=O)O)c(O)c1 35%, COC(=O)COc1ccc2occ(C(C)=O)c2c1 -0.85%, COC(=O)c1[nH]c2ccc(F)cc2c1NC(=O)Nc1ccc(OC)cc1 11.4%, CN1CCN(C(=O)CSc2nnc(COc3ccccc3)o2)CC1 6.15%, Cc1ccc2oc3nc(C)c(C(=O)Nc4cccc(C(F)(F)F)c4)cc3c(=O)c2c1 2.24%, Clc1ccc(/C=N/N2CCCCC2)cc1 5.46%, Cc1cc(NC(=O)C(=O)c2c(C)[nH]c3ccccc23)no1 3.99%, CCOc1ccc2nc(NC(=O)CC3Oc4ccccc4NC3=O)sc2c1 (stereo unspecified) 7.51%, O=C(COC(=O)c1ccccc1SCC(=O)N1CCCC1)NC1CCCCC1 7.38%, CC1(C)CC(=O)C/C(=N/NC(=O)COc2ccc3ccccc3c2Br)C1 8.99%, C/C(CC(=O)Nc1ccc2c(c1)OCCO2)=N\NC(=O)Cc1ccccc1 9.69%, CC(C(=O)Nc1ccc(O)cc1C(=O)O)N1C(=O)/C(=C\c2cccs2)SC1=S (stereo unspecified) 38.1%, CCN(C(=O)C(C)N1C(=O)/C(=C/c2ccco2)SC1=S)C1CCS(=O)(=O)C1 (stereo unspecified) 33.8%, O=C(CCCN1C(=O)/C(=C/c2cccs2)SC1=S)Nc1ccc(O)c(C(=O)O)c1 29.5%, O=C(CCCN1C(=O)/C(=C\c2ccco2)SC1=S)Nc1ccc2ccccc2c1 18.2%, Cc1ccc2nc(N3CCN(c4ccccc4)CC3)c(C=O)c(=O)n2c1 3.59%, CCn1cc(S(=O)(=O)CC(=O)N2CCc3ccccc32)c2ccccc21 16.3%, COCC(C)n1c(SCc2nc(N)nc(Nc3ccccc3C)n2)nc2ccccc2c1=O (stereo unspecified) 23%, COc1cccc(N2C(=O)/C(=C\c3cccs3)NC2=S)c1 24%, COc1cccc(NCc2ccc([N+](=O)[O-])s2)c1 20.9%, COc1cccc(/C=C2/C(=O)NN(c3ccccc3)C2=O)c1 26.6%, COc1cccc(/C=C2\C(=O)N(c3cccc(C)c3)C(=O)c3ccccc32)c1 11%, COc1ccc(NC(=O)CCNC(=O)c2ccco2)cc1OC 0.95%, O=C(O)C1CCCN1C(=O)Nc1ccccc1 (stereo unspecified) 4.07%, CN1CCN(CC(=O)O)CC1 17.9%, COc1ccc2c(c1)[nH]c1c(=O)n(CCC3=CCCCC3)cnc12 9.61%, CCOC(=O)N1CCC(Nc2ccc(N3C(=O)C4CCCCC4C3=O)cc2[N+](=O)[O-])CC1 (stereo unspecified) 10.6%, COc1ccc(C(=O)CCc2ccccc2)c(O)c1 7.01%, COC(=O)CCc1ccc(O)cc1 4.8%, Cc1ccsc1CNC(=O)c1c(-c2ccccc2)noc1C 2.94%, O=C1CNC(=S)N1CCc1ccc(Cl)cc1 6.29%, O=C1CNC(=S)N1CCCc1ccccc1 5.18%, COc1ccc(-c2cc(C(F)(F)F)nc(SCC(=O)NCCCN3CCOCC3)n2)cc1 9.25%, Cc1ccc(N2CC3=C(C2=O)C(c2ccccc2)NC(=O)N3C)cc1 (stereo unspecified) 5.38%, CN1C(=O)NC(c2ccc(O)cc2)C2=C1CN(c1ccccc1)C2=O (stereo unspecified) 6.82%, Cc1nnc2n(-c3ccccc3)c(=O)c3c4c(sc3n12)COC(C(C)C)C4 (stereo unspecified) 5.27%, CSc1nnc2n(-c3ccc(C)cc3)c(=O)c3c4c(sc3n12)COC(C(C)C)C4 (stereo unspecified) 10.7%, CN1CCc2c(sc3c2c(=O)n(-c2ccccc2)c2n[nH]c(=S)n32)C1 25.6%, Cc1nnc2n(Cc3ccccc3)c(=O)c3c4c(sc3n12)COC(C(C)C)C4 (stereo unspecified) 7.22%, O=C(O)c1nn2c(c1Br)NC(c1ccccc1)CC2C(F)(F)F (stereo unspecified) 3.96%, COc1ccc(C(=O)NNC(=O)C2CCCN(C3CC(=O)N(c4ccccc4)C3=O)C2)cc1 (stereo unspecified) 9.48%, C/C(=N/NC(=O)NC12CC3CC(CC(C3)C1)C2)c1ccccc1 6.61%, Cc1ccc(NCC(O)Cn2cnc3c2c(=O)n(C)c(=O)n3C)cc1 (stereo unspecified) 16.6%, Cn1c(=O)c2c(ncn2CC(O)CNc2ccc(F)cc2)n(C)c1=O (stereo unspecified) 5.3%, CCOC(=O)C1CCN(C(=S)Nc2ccccc2)CC1 11.3%, Cc1c(C(=O)OCC(C)C)[nH]c2c1C(=O)CC(c1cccs1)C2 (stereo unspecified) 22.8%, CCOC(=O)C1=C(C)NC(c2cccs2)C(=O)N1 (stereo unspecified) 6.75%, COc1ccccc1N/N=C/c1ccc2c(c1)OCO2 5.16%, CCN(CC)C(=O)Nc1ccccc1C 3.88%, COc1ccccc1-c1cn[nH]c1-c1ccc(O)cc1O 36.1%, COc1ccc(-c2cn[nH]c2-c2ccc(O)cc2O)cc1 25.6%, CC/C(=N/O)C(=O)c1ccc(Br)cc1 8.42%, Cc1ccccc1NC(=O)COC(=O)/C=C/c1cccc(C(F)(F)F)c1 3.86%, O=[N+]([O-])c1cc(S(=O)(=O)NC2=NCCCCC2)ccc1Cl 6.57%, O=C(N=Nc1ccc(NOC(=O)c2ccccc2Br)cc1)c1ccccc1O 11.6%, O=Nc1ccc(NOC(=O)c2ccccc2)cc1 19.7%, O=C(O)C1CCN(C(=O)c2cccc3ccccc23)CC1 4.64%, CCc1ccccc1N1CC(C(=O)O)CC1=O (stereo unspecified) -0.59%, Cc1cc(N2CCOCC2)nc2ccc(NC(=S)NC(C)C)cc12 4.55%, COc1ccc(NC(=O)/C=C/c2cc(OC)c(OC)c(OC)c2)cn1 7.41%, CS(=O)(=O)N(CC(=O)NC1CC1)C1CCCCC1 7.67%, Cc1csc(-c2cnn(-c3ccccc3)c2NC(=O)c2cccc(C(F)(F)F)c2)n1 0.685%, O=[N+]([O-])c1cc(S(=O)(=O)N2CCOCC2)ccc1N1CCCC1 -2.39%, O=S(=O)(c1ccc(N2CCOCC2)c(Cl)c1)N1CCOCC1 7.49%, N#Cc1cc(S(=O)(=O)N2CCOCC2)ccc1N1CCOCC1 7.94%, Cc1ccc(C)n1-c1cc(S(=O)(=O)N2CCOCC2)ccc1N1CCCC1 1.24%, CCSC1=C(C#N)C(c2cccc(Br)c2)CC(=O)N1 (stereo unspecified) 1.17%, CCOC(=O)c1[nH]c2ccc(OC)cc2c1N=CN(C)C 16.9%, CCn1nnnc1SCC(=O)Nc1cccc(NC(C)=O)c1 0.63%, Cc1ccc2nccc(C(=O)N3CCCC(Nc4ccc(F)cc4)C3)c2c1 (stereo unspecified) 14%, Cc1ccc(-c2noc(C3CCCN(C(=O)c4ccccc4Br)C3)n2)o1 (stereo unspecified) 15.6%
